This is a sample that favours compounds with a hit; in the whole collection about 0.3% have one here.
hcGAS inh: blocks human cGAS activity. inhibition, % at 12.5 µM. 290,000 tested, 0.081% active. Q8N884. recombinant h-cGAS, ATP depletion, Kinase-Glo luminescence
Target sequence (Q8N884 whole entry, looked up): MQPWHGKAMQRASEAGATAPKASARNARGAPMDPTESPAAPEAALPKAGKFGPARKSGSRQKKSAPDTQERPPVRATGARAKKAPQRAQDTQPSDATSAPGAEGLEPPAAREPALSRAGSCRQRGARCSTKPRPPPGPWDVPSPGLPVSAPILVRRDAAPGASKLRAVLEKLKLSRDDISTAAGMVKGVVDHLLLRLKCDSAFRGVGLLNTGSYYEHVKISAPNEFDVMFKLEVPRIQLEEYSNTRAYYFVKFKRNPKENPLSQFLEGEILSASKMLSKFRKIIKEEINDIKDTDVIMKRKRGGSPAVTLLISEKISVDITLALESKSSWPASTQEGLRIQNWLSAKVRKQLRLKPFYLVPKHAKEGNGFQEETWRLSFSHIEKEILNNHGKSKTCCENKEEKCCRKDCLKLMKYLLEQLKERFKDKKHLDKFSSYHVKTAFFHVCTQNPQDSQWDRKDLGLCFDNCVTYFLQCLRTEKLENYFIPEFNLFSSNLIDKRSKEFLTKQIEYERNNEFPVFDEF
NPYLR7 agonist: mosquito NPYLR7 agonism | HEK293T NPYLR7/Galpha15, GCaMP6s calcium fluorescence | 270,000 tested, 0.15% active | AID 1259423 | activation, % at 10 µM; in the data active means activation above about 40%
mcGAS inh: inhibitors of mouse cGAS; Q8C6L5; recombinant cGAS, Kinase-Glo ATP depletion luminescence; inhibition, % at 12.5 µM; 160,000 tested, 0.15% active; AID 1259399
Hits are given with their value; – = inactive; · = no result shown. Unless noted, no stated cut-off is given here; in the data, active means inhibition above about 40%; inactive means the rest.

SMILES | hcGAS inh | NPYLR7 agonist | mcGAS inh
COc1cc(C(=O)C=Cc2ccc(C#N)cc2)ccc1O | – | – | 64
C#CCOCC(O)CN(Cc1ccc(F)cc1)Cc1ccc2c(c1)OCO2 (stereo not drawn) | – | – | 76.7
C=CCNc1nc(N)c([N+](=O)[O-])c(Nc2ccccc2F)n1 | – | – | –
O=C(c1cccc(Cl)c1)N(CC(=O)N1CCc2sccc2C1c1ccc(F)cc1)C1CC1 (stereo not drawn) | – | – | –
COc1cc(CNCCN(C)C)cc2c1OCO2 | – | – | –
CCc1cccc2c(C(CC(=O)NCCCN3CCOCC3)c3cccc(C(F)(F)F)c3)c[nH]c12 (stereo not drawn) | – | · | –
CCCCC(CC)C(=O)N1CCN(c2nccc(-c3ccc(N4CCOCC4)cc3)n2)CC1 (stereo not drawn) | – | – | –
O=C(CN1CCc2sccc2C1c1ccc(Cl)cc1)N1CCCN(C(=O)c2cccc([N+](=O)[O-])c2)CC1 (stereo not drawn) | – | – | –
Clc1cc2c(c(CSc3nnnn3-c3ccccc3)c1)OCOC2 | 72 | – | –
Fc1cccc(-c2nnn3c2nc(NCc2ccccc2Cl)c2ccccc23)c1 | – | – | –
Cc1ncnc2c1ncn2-c1cccc(NC(=O)C(C)C)c1 | – | – | –
CN(C(=O)CSc1ccccc1C(=O)O)c1ccc([N+](=O)[O-])cc1 | – | – | –
COCc1cc(C)nc(OCC(=O)N/N=C\c2cc(Br)c(O)c(Br)c2)c1C#N | – | – | –
COc1ccc(N(C(=O)c2ccc(N3CCOCC3)cc2)C(C)C)cc1F | – | – | ·
N#Cc1ccccc1NC(=O)c1n[nH]c([N+](=O)[O-])c1Br | 44 | – | ·
COc1cc(Br)c(OC)c(C(=O)O)c1 | – | – | ·
Cc1cccc(NC(=O)c2n[nH]c([N+](=O)[O-])c2Br)c1C | – | – | –
N#CC1C(=N)SC(=N)C(C#N)C1c1cccc(F)c1 (stereo not drawn) | 54 | 97 | 45
CC(C)=CCCC1(C)C=Cc2c(O)c3c(c(CC=C(C)C)c2O1)OC12C(=CCCC1C(C)(C)O[C@@]2(C/C=C(\C)C(=O)O)C(=O)O)C3=O (stereo partly drawn) | 68 | · | 58
Cn1c(C(C#N)=Cc2c(F)c(F)c(F)c(F)c2F)nc2ccccc21 | – | 142 | ·
Cn1nc(-c2ccc(F)cc2)nc2c(=O)n(C)c(=O)nc1-2 | – | – | 67
CC(C)OCCCNC(=O)c1ccc(-c2cc(-c3ccc4c(c3)OCCO4)n[nH]2)cc1 | – | – | –
COc1cccc(CN2CCN(Cc3c(C)nn(C)c3Cl)CC2CCO)c1 (stereo not drawn) | – | – | ·
O=C(O)CN1C(=O)/C(=C\c2cc([N+](=O)[O-])cc(Br)c2O)SC1=S | 51 | 81 | 67
Cc1noc(-c2cccc(C(F)(F)F)c2)c1C(=O)NC1CCc2ccccc21 (stereo not drawn) | – | – | –
SMILES | hcGAS inh | NPYLR7 agonist | mcGAS inh
O=C1C(=Cc2cccnc2)Sc2ccccc21 | – | – | 65
COCc1ncc(CN2CCCN(C(=O)C3CCC3)CC2)cn1 | – | – | ·
CCC1=C(C(=O)OC)C(c2ccc([N+](=O)[O-])cc2)NC(=S)N1 (stereo not drawn) | – | – | ·
CC1CCN(c2onc(-c3ccccc3)c2CNCCN2CCOCC2)CC1 | – | – | ·
COCC1CN(C2CCC2)CC12CCN(C(=O)C1(c3ccccc3)CC1)CC2 (stereo not drawn) | – | · | –
COc1ccc(CCOc2nc(-c3ccc(OC)cc3)n(-c3ccc(NC(=O)c4cccc(OC)c4)cc3)n2)cc1 | – | – | –
O=[N+]([O-])c1c[n+]([O-])n(-c2ccc3c(c2)OCCO3)n1 | – | – | –
Cc1cc(C)n2c(NC(C)(C)CC(C)(C)C)c(-c3cccc(C)n3)nc2c1 | – | – | –
CC(C)CN1C(=O)SC(Nc2ccccc2)C1=O (stereo not drawn) | – | – | –
Brc1ccc(C=NN2CCN(Cc3cccc4ccccc34)CC2)s1 | – | – | –
O=C(c1ccco1)N(Cc1nccn1Cc1ccc(Cl)c(Cl)c1)C1CC1 | – | – | –
O=c1cc(Cc2ccccc2)nc2c(-c3ccccc3)c(C(F)(F)F)[nH]n12 | 68 | – | ·
N#Cc1cc(C(=O)c2cc(Cl)cc(Cl)c2O)cn(-c2nccs2)c1=O | – | 135 | ·
COc1ccc(-n2nc(C(C)(C)C)cc2NC(=O)CN(C)C(=O)Nc2c(C(C)C)cccc2C(C)C)cc1 | – | – | –
CNC(=O)NC(=O)CCN1CC(c2ccccc2Cl)c2c([nH]c3ccccc23)C1C (stereo not drawn) | – | 41 | ·
O=C(c1ccco1)N1CCN(C(=O)c2cc(F)ccc2C(F)(F)F)CC1 | – | – | ·
O=C(O)CN1C(=O)/C(=C/c2cc(Br)c(O)c(Br)c2)SC1=S | – | 251 | –
N#Cc1cccc(C(=O)N2CCN(C(c3ccccc3)c3ccc(Br)cc3)CC2)c1 (stereo not drawn) | – | 42 | –
Cn1nnnc1SCc1cc2c(cc1Br)OCO2 | 66 | – | –
COc1ccc(CCNC(=O)c2c(C)noc2-c2ccccc2Cl)cn1 | – | – | –

Screens: PubChem BioAssay, Fisher Drug Discovery Resource Center
